Assay outcomes from PubChem.
These entries were drawn from the full list.
aSyn UTR act: Activators via SNCA 5'UTR binding, MLPCN; alpha-synuclein 5'UTR reporter, activators screen; activity score, % (tested at 7.5 µM), hits read low; 300,000 tested, 7.1% active; in the data active means activity score below about -60%
An asterisk follows results filed as active.

SMILES	aSyn UTR act
Nc1cc(-c2ccc(Cl)cc2)nn1-c1ccccc1	-138*
Cc1nc(Nc2ccccc2)sc1C	-112*
C=CCN1C=CC(=C/C=C(/C#N)C(=O)OCC)C=C1	-138*
CC1CCc2c(C(=O)NCc3ccccn3)csc2C1 (stereo not given)	-84*
c1ccc(Oc2ccc(-c3ccn[nH]3)cc2)cc1	-79*
CC(SCc1ccccc1)C(=O)Nc1ccc2c(c1)OCO2 (stereo not given)	-66*
COc1ccc(Cl)cc1NC(=O)c1cnc2sccn2c1=O	-106*
COc1cccc(C2CC(=O)Nc3cc4c(cc32)CCC4)c1 (stereo not given)	84
COc1cc(OC)cc(C(=O)N=c2sc3ccccc3n2C)c1	-149*
Cc1cccc(/C=N/NC(=O)c2ccc(Br)cc2)c1	-90*
Cc1nnsc1S(=O)c1ccc(Cl)cc1 (stereo not given)	-99*
COc1ccc(NC(=S)Nc2ncccc2C)c(OC)c1	-93*
CCSc1nnc(NC(=O)COc2ccccc2[N+](=O)[O-])s1	-114*
Cc1nc(-c2ccccc2)nn1-c1ccc([N+](=O)[O-])cc1	-87*
N/C(=N\OC(=O)c1ccc(Br)cc1)c1cccc([N+](=O)[O-])c1	-179*
Nc1c(-c2cccc(Cl)c2)cnn1-c1ccccc1	-122*
CCOC(=O)Nc1ccc2c(COC(=O)c3ccccc3O)cc(=O)oc2c1	-83*
Cc1cccc(NC(=O)c2ccc(C(=O)c3ccccc3)cc2)n1	-102*
CC(C)c1ccc(/C=N/NC(=O)CCNC(=O)c2ccccc2)cc1	-63*
COc1ccc(/C=C/C(=O)C2C(=O)C=C(C)OC2=O)cc1O (stereo not given)	-243*
CCCn1c(-c2cccc([N+](=O)[O-])c2)nc2c1c(=O)[nH]c(=O)n2Cc1ccccc1	54
Cc1sc2ncnc(N/N=C/c3ccc(O)cc3)c2c1C	-64*
C/C(CC(=O)Nc1ccc2c(c1)OCCO2)=N\NC(=O)c1ccccn1	-143*
Cc1ccc(Oc2ncc(CN3CCOCC3)s2)cc1	-78*
C/C(CC(=O)Nc1ccc2c(c1)OCCO2)=N\NC(=O)C(=O)Nc1ccccc1C	-74*
SMILES	aSyn UTR act
Cc1csc(NC(=O)Nc2ccc(Cl)cc2)n1	-115*
O=C(Nc1ccc(F)cc1)c1ccc2nsnc2c1	-175*
CCn1c(C)cc(/C=C2/SC(=O)N(C(C)C(=O)OC)C2=O)c1C (stereo not given)	-156*
O=C(/C=C/c1ccccc1Cl)NCCc1ccccc1	-176*
CC(=O)n1cc(/C=N/NC(=O)c2ccc(Cl)cc2)c2ccccc21	-69*
Cn1c(=N)n(CC(=O)c2ccccc2)c2ccccc21	90
CCOC(=O)c1c(C)oc2c1c(C(c1cccnc1)N1CCCCC1)c(O)c1ccccc12 (stereo not given)	-146*
COc1cccc(C(=O)N=c2sc3cc(S(C)(=O)=O)ccc3n2C)c1	-127*
CC1CCN(c2nc3ccc(C(=O)N4CCN(Cc5ccc6c(c5)OCO6)CC4)cc3s2)CC1	-156*
O=C(Nc1ccc(F)cc1F)c1csc(-c2ccccc2)n1	-95*
Cc1cc(NC(=O)CSc2nc3ccsc3c(=O)n2Cc2ccccn2)n[nH]1	-79*
CCOC(=O)Cc1csc(N/N=C\c2cccc(Br)c2)n1	-66*
N/C(=N\O)c1ccc(N2CCN(c3ncccc3C(F)(F)F)CC2)nc1	-98*
CC1(C)CC(=O)c2sc(NC(=O)c3ccc4ncsc4c3)nc2C1	-77*
c1cncc(C2Nc3ccccc3-c3nc4ccccc4n32)c1 (stereo not given)	-92*
CC(C)C[C@@H](CSc1ccc(Br)cc1)N1CCN(C)CCC1=O	-141*
O=Cc1c(N2CCN(c3ccccc3)CC2)nc2ccccn2c1=O	-86*
CCN1C(=O)/C(=C/c2nc3ccccc3c(=O)n2-c2ccc(C)cc2)c2ccccc21	-139*
COc1ccc(C(=O)N[C@H](C(=O)Nc2nc3ccccc3[nH]2)C(C)C)cc1	106
O=[N+]([O-])c1ccc(N2CCc3ccccc3C2)nc1	-66*
O=Cc1cc2ccccc2nc1SCc1ccc(Cl)c(Cl)c1	109
Oc1[nH]c2ccccc2c1N=Nc1ccccc1F	-357*
N/C(=N\OC(=O)c1cccs1)c1ccccc1	-250*
O=[N+]([O-])c1ccc(N=Nc2c(O)[nH]c3ccc(F)cc23)cc1	-82*
CCCCNc1ncnc2c1cnn2-c1ccccc1	-260*
SMILES	aSyn UTR act
CCC(=O)NCCc1nc2cc(NC(=O)c3cccc([N+](=O)[O-])c3)ccc2n1C	-70*
O=C(NCC(O)c1ccccc1)c1ccc(Cl)c(S(=O)(=O)N2CCCC2)c1 (stereo not given)	-96*
S=c1nc(-c2ccccc2)[nH]n1-c1ccccc1	-143*
COc1ccc(-c2nc(CCl)cs2)cc1	-142*
CCCCCN1C(=O)/C(=C/c2c(N3CCc4ccccc4C3)nc3ccccn3c2=O)SC1=S	-94*
O=C(Nc1ccccn1)c1ccc(C(=O)Nc2ccccn2)cc1	-104*
Fc1ccccc1CSc1nnnn1-c1ccc2c(c1)OCO2	-65*
